Assay [1] can be described thus: qHTS assay to identify small molecule antagonists of the glucocorticoid receptor (GR) signaling pathway - cell viability counter screen (AID 720693; note: nearly all actives have a fitted effect of over 55% in size). (In qHTS, concentration-response curves come from the screen itself.)
Assay [2] is described as follows: qHTS assay for identifying genotoxic compounds that show differential cytotoxicity against isogenic chicken DT40 cell lines with known DNA damage response pathways - wild type cell line (AID 743012). Note: nearly all actives have a fitted effect of over 60% in size. Note: potency is the fitted concentration of half-maximal effect. The method in brief: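 Using parental DT40 (300 cells/well), compounds delivered in DMSO incubate 40 h at 37 C/5% CO2. CellTiter-Glo reagent then stands 30 min at room temperature, and luminescence gives cell viability.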

A short description of assay [3]: qHTS assay for identifying genotoxic compounds that show differential cytotoxicity against isogenic chicken DT40 cell lines with known DNA damage response pathways - Rad54/Ku70 mutant cell line (AID 743015). Note: nearly all actives have a fitted effect of over 60% in size. Note: potency is the fitted concentration of half-maximal effect.
Assay [4] can be described thus: qHTS assay to identify small molecule antagonists of the androgen receptor (AR) signaling pathway using the MDA cell line - cell viability counter screen (AID 743041; note: nearly all actives have a fitted effect of over 45% in size; note: potency is the fitted concentration of half-maximal effect). The procedure, abridged:
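MDA-kb2 AR-luc human breast carcinoma cells (MMTV-luciferase, AR/GR responsive) were treated with compounds plus R1881 agonist for 16 h at 37 °C. Viability was read as CellTiter-Fluor fluorescence in the same wells as the reporter assay.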

Assay [5] is described as follows: qHTS assay to identify small molecule antagonists of the thyroid receptor (TR) signaling pathway (AID 743065). For activity, negative = inhibition: series mostly up to about 70 µM. Note: nearly all actives have a fitted effect of over 55% in size. Note: potency is the fitted concentration of half-maximal effect. The method in brief: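 GH3.TRE-Luc rat pituitary cells carrying two TR response elements driving luciferase were plated for 4 h, given compound plus 1 nM T3 (final), and incubated 23.5 h at 37 C. ONE-Glo luminescence measured reporter inhibition; CellTiter-Fluor fluorescence tracked cytotoxicity.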

Assay [6] deals with thyroid hormone receptor (rat, GH3 cells). Description: qHTS assay to identify small molecule agonists of the thyroid receptor (TR) signaling pathway (AID 743066; calls by dose curve).
Assay [7] can be described thus: qHTS assay to identify small molecule antagonists of the estrogen receptor alpha (ER-alpha) signaling pathway - cell viability counter screen (AID 743074; calls by dose curve; note: nearly all actives have a fitted effect of over 45% in size).
Assay [8] is described as follows: qHTS assay to identify small molecule antagonists of the estrogen receptor alpha (ER-alpha) signaling pathway using the BG1 cell line - cell viability counter screen (AID 743081). For activity change, negative = cytotoxicity: series mostly up to about 70 µM.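 Note: compound given together with 17beta-estradiol as the ER stimulus; nearly all actives have a fitted effect of over 45% in size.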 Note: potency is the fitted concentration of half-maximal effect.
A short description of assay [9]: qHTS assay to identify small molecule antagonists of the androgen receptor (AR) signaling pathway - cell viability counter screen (AID 743033; note: nearly all actives have a fitted effect of over 45% in size).
The nature of assay [10]: qHTS assay to identify small molecule antagonists of the thyroid receptor (TR) signaling pathway - cell viability counter screen (AID 743064). Note: nearly all actives have a fitted effect of over 50% in size. Note: potency is the fitted concentration of half-maximal effect. The procedure, abridged: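 In-well cytotoxicity read by CellTiter-Fluor (30 min, 37 C) following 23.5 h exposure of GH3 cells bearing a TRE-luciferase sensor. Compounds were added alongside 1 nM (final) T3 to drive TR transactivation.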

For assay [11], the target named is Estrogen receptor (Homo sapiens) (UniProt P03372). Description: qHTS assay to identify small molecule antagonists of the estrogen receptor alpha (ER-alpha) signaling pathway (AID 743069; active = well fitted curve in the direction sought with a large enough effect in the signal ratio in the repeat runs, not every such curve was filed as active; the % refers to the signal ratio). The method in brief: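 HEK293 cells stably carrying an ER-alpha-UAS-bla beta-lactamase reporter were pre-cultured overnight in 2% charcoal-stripped FBS medium. Test compounds in DMSO were added together with 17beta-estradiol for 18 hr at 37C. Read-out was fluorescence after 2 hr with LiveBLAzer B/G FRET substrate at room temperature.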
Chain of Estrogen receptor (Homo sapiens) (P03372 whole entry, looked up): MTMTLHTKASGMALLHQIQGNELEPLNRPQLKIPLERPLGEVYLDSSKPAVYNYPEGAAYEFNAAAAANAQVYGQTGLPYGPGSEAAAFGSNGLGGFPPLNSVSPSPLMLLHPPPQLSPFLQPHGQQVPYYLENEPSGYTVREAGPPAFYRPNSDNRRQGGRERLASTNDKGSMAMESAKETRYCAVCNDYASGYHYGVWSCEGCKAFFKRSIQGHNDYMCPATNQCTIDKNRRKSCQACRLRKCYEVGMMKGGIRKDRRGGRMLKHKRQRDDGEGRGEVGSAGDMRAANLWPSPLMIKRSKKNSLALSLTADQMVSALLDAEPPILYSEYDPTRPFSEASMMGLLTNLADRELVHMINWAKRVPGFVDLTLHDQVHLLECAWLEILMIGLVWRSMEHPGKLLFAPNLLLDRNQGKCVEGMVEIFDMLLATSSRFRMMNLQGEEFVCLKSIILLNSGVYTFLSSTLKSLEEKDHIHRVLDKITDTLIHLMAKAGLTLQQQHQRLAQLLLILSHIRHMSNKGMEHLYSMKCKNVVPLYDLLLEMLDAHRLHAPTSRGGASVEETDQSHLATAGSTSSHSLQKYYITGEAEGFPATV

For assay [12] the target is unchanged. Description: qHTS assay to identify small molecule agonists of the estrogen receptor alpha (ER-alpha) signaling pathway (AID 743075; calls by dose curve).
Assay [13] has the same target. Description: qHTS assay to identify small molecule agonists of the estrogen receptor alpha (ER-alpha) signaling pathway using the BG1 cell line (AID 743079). Note: nearly all actives have a fitted effect of over 20% in size.
Assay [14] can be described thus: qHTS assay to identify small molecule antagonists of the estrogen receptor alpha (ER-alpha) signaling pathway using the BG1 cell line (AID 743080; calls by dose curve;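 note: BG1 cells stimulated with 17beta-estradiol alongside compound; series mostly up to about 70 µM; nearly all actives have a fitted effect of over 25% in size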). The method in brief:
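BG1-Luc-4E2 cells (endogenous full-length ER-alpha, stable 4×ERE-luciferase) were starved 5 days in phenol-red-free medium with 10% charcoal-stripped FBS, plated 24 h, then given compound plus 17beta-estradiol for 21.5 h at 37 C; ONE-Glo luminescence read after 30 min.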

Assay [15] deals with Aromatase (Homo sapiens) (UniProt P11511). Nature of the assay: qHTS assay to identify aromatase inhibitors (AID 743083). For activity, negative = inhibition: series mostly up to about 70 µM. Note: nearly all actives have a fitted effect of over 55% in size. Note: potency is the fitted concentration of half-maximal effect.
Chain of Aromatase (Homo sapiens) (P11511 whole entry, looked up): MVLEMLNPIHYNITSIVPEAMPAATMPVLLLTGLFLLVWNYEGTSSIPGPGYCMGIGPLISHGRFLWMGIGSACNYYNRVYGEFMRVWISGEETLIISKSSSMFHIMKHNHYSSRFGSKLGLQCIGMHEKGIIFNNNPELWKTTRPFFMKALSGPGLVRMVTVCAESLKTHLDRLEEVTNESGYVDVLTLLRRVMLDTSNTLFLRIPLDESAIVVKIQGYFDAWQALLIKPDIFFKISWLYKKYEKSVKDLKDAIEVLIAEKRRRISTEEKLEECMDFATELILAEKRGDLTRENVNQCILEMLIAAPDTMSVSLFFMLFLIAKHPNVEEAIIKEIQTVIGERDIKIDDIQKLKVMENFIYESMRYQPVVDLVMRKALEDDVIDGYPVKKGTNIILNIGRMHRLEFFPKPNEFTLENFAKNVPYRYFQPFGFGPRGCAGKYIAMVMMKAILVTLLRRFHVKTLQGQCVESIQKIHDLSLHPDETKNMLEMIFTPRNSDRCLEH
A short description of assay [16]: qHTS assay for identifying genotoxic compounds that show differential cytotoxicity against isogenic chicken DT40 cell lines with known DNA damage response pathways - Rev3 mutant cell line (AID 743014). Note: nearly all actives have a fitted effect of over 55% in size. Note: potency is the fitted concentration of half-maximal effect.
Assay [17] addresses Androgen receptor (Homo sapiens) (UniProt P10275). Nature of the assay: qHTS assay to identify small molecule antagonists of the androgen receptor (AR) signaling pathway (AID 743035; active = well fitted inhibition curve with a large enough effect in the signal ratio in the repeat runs, not every such curve was filed as active; the % refers to the signal ratio). The procedure, abridged:
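Using qHTS, AR-UAS-bla GripTite HEK293 cells received compound, then R1881, and were cultured 16 h at 37C/5% CO2 before a 2 h room-temperature LiveBLAzer B/G FRET substrate step and fluorescence measurement.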

Assay [18] has the same target. Description: qHTS assay to identify small molecule agonists of the androgen receptor (AR) signaling pathway (AID 743036; active = well fitted activation curve with a large enough effect in the signal ratio in the repeat runs, with a control signal flat, not every such curve was filed as active; the % refers to the signal ratio). The procedure, abridged:
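Activation was read as beta-lactamase FRET signal from LiveBLAzer B/G substrate, added for 2 h at room temperature. Before that, GeneBLAzer AR-UAS-bla GripTite (HEK293) cells had 16 h compound exposure at 37C.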

Assay [19] shares this target. Nature of the assay: qHTS assay to identify small molecule agonists of the androgen receptor (AR) signaling pathway using the MDA cell line (AID 743040; note: nearly all actives have a fitted effect of over 20% in size). The method in brief: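 MDA-kb2 breast carcinoma cells stably carrying an MMTV-driven luciferase reporter (AR- and GR-responsive) were seeded and held 5 h at 37C, 0% CO2, then exposed to compounds in DMSO for 16 h. Luminescence was read 30 min after ONE-Glo addition.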

Assay [20] shares this target. Nature of the assay: qHTS assay to identify small molecule antagonists of the androgen receptor (AR) signaling pathway using the MDA cell line (AID 743042; note: nearly all actives have a fitted effect of over 55% in size). The procedure, abridged:
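MDA-kb2 cells (human breast carcinoma, stably carrying an MMTV-luciferase reporter responsive to AR and GR) were plated at 3,000 cells/well and preincubated 5 hr at 37C, then given compound plus R1881 agonist for 16 h. ONE-Glo luminescence was read.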

Each structure is given as a SMILES string. Unmarked numbers belong to inactive results. Inconclusive results are not listed. Calls of active or inactive are those of the source. Unless noted, calls come from the whole dose curve; as a rule, active = well fitted curve in the direction sought with a large enough effect in the repeat runs; inconclusive = weak or mixed curves; inactive = no such curve, though single readings can be large; an effect the other way counts as inactive or inconclusive.
% is set by controls: 0 for no effect and ±100 for the full control effect.

Chain of Androgen receptor (Homo sapiens) (P10275 whole entry, looked up): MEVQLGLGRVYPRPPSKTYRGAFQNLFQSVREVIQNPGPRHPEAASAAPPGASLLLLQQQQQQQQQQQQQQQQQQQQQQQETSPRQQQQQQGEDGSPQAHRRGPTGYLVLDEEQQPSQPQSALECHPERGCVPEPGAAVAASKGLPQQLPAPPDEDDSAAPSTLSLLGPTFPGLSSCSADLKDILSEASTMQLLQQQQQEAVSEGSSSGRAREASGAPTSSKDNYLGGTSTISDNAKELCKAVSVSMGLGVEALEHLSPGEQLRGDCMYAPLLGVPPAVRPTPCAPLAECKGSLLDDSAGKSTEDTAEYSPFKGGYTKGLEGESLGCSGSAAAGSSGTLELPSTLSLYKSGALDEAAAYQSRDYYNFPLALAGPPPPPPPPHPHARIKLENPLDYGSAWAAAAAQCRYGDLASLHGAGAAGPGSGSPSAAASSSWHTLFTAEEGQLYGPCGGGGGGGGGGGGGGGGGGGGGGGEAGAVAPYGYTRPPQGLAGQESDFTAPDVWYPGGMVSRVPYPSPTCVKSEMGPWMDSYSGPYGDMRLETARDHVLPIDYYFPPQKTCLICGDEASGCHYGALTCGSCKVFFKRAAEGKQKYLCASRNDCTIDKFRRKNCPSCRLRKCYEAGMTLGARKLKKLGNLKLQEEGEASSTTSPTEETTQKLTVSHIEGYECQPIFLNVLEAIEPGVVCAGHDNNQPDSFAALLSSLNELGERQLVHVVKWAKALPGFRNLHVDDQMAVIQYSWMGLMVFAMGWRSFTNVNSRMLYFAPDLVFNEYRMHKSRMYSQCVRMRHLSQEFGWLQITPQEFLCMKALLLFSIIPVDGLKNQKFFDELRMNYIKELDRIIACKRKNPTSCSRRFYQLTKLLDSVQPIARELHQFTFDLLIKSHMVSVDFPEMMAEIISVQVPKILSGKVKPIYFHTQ

Regarding `CC1=CCCC(C)(C)C12CCC(C)O2` (stereo unspecified), the Potency result in [1], in assay [4], in assay [5], in [6], in assay [7] and in [8] was “inactive” each time. Besides, the Potency in [2] was 24.3 µM (active); in [3], 13.7 µM (active).

On to `Nc1c(CC(=O)O)cccc1C(=O)c1ccc(Br)cc1`, for which the Potency result in assay [1], in [2], in assay [3], in assay [9], in [4] and in assay [10] was “inactive” each time. The Potency result in assay [6], in [11], in [7], in [12], in assay [13] and in assay [14] was “inactive” each time. Moreover, the Potency entry in assay [8] and in [15] was “inactive” each time.

For the compound `CC(C)Nc1ccc(NC(C)C)c2c1C(=O)c1ccccc1C2=O`, the Potency entry in [1], in [2], in assay [3], in assay [9], in assay [4] and in assay [5] was “inactive” in each case. In addition, the Potency entry in [6], in assay [7], in [12], in assay [13], in assay [8] and in assay [15] was “inactive” each time.

`CCCCC1=NC2(CCCC2)C(=O)N1Cc1ccc(-c2ccccc2-c2nn[nH]n2)cc1`: the Potency result in assay [1], in assay [2], in assay [3], in assay [9], in [4] and in assay [11] was “inactive” each time. Also, the Potency result in [7], in assay [12], in assay [13], in [14], in assay [8] and in assay [15] was “inactive” each time.

Take `C=CC(=O)OCCOc1ccccc1`: the Potency entry in assay [1], in assay [4], in assay [10], in [6], in assay [7] and in assay [8] was “inactive” throughout. The Potency result in [15] is “inactive”. The Potency in assay [2] was 54.4 µM (active); in [16] it was 61.1 µM (active); in [5] it was 54.4 µM (active).

Consider `CC(=O)c1ccc2c(c1)N(CCCN(C)C)c1ccccc1S2`, for which the Potency result in assay [1], in [9], in assay [4], in assay [7], in assay [12] and in assay [13] was “inactive” in each case. Also, the Potency result in [14] and in [8] was “inactive” throughout. The values for the Potency in [2] and in assay [10] were 12.7 µM (active) and 10.1 µM (active), respectively.

Take `O=C(O)c1nc(Cl)c(Cl)c(Cl)c1Cl`: the Potency entry in assay [1], in assay [16], in assay [4], in assay [10], in assay [5] and in [6] was “inactive” each time. Also, the Potency result in assay [7] and in [8] was “inactive” throughout. The Potency in [3] was 61.1 µM (active).

Regarding `O=[N+]([O-])c1ccc(NCCO)c(OCCO)c1`, the Potency entry in assay [1], in assay [2], in assay [3], in [9], in [17] and in [18] was “inactive” in each case. The Potency entry in [19], in [20] and in assay [6] was “inactive” each time. Also, the Potency in assay [4] was 54.5 µM (active); in assay [8], 68.7 µM (active); in [15], 17.2 µM (active).

On to `Nc1cccc(S(=O)(=O)c2cccc(N)c2)c1`, for which the Potency entry in assay [1], in assay [9], in assay [4], in assay [5], in [6] and in assay [7] was “inactive” throughout. Moreover, the Potency entry in assay [12], in assay [13], in assay [14], in assay [8] and in assay [15] was “inactive” in each case. In addition, the Potency in assay [2] and in [3] was 61.1 µM (active) in each case.

In the case of `c1ccc(-c2ccccn2)nc1`, the Potency result in assay [1], in assay [9], in [18], in assay [19], in assay [20] and in assay [10] was “inactive” in each case. Further, the Potency result in [5], in [6], in [7], in assay [12], in [13] and in assay [14] was “inactive” each time. The Potency entry in assay [8] and in [15] was “inactive” throughout. The Potency in assay [16] and in assay [3] was 24.3 µM (active) in each case.

In the case of `CN(C)c1ccc(/C=C/c2ccc([N+](=O)[O-])cc2)cc1`, the values for the viability change, negative = cytotoxic in assay [1] and in assay [4] were 6.19% [at 7.04 µM] and -4.28% [at 8.47 µM], respectively. Moreover, the activity, negative = cytotoxicity in assay [16] was -15.9% [at 8.53 µM]; in [7], -15.2% [at 6.72 µM]. Besides, the figures for the activity change, negative = cytotoxicity in [3], in assay [9] and in assay [8] were 1.06% [at 8.55 µM], 7.66% [at 7.04 µM] and 18.2% [at 8.47 µM], respectively. Besides, the activity change, negative = cytotoxic in [10] was 14.3% [at 8.44 µM]. For the same compound, the activity, negative = inhibition in [15] was 68.2% [at 8.47 µM].

Take `Cc1oc(-c2ccccc2)nc1CCOc1cccc2c1ccn2CCC(=O)O`: the Potency result in assay [1], in [2], in assay [9], in [6], in assay [7] and in [12] was “inactive” in each case. Further, the Potency result in assay [13], in [14], in [8] and in assay [15] was “inactive” throughout.

On to `CN(C)CCN(Cc1ccc(Cl)cc1)c1ccccn1`, for which the Potency result in assay [1], in assay [4], in assay [6], in assay [7], in assay [8] and in assay [15] was “inactive” in each case. Also, the Potency was 12.7 µM (active) in [2], 11.4 µM (active) in [10] and 10.1 µM (active) in assay [5].

As for `CCC(Cl)CCC(Cl)C(Cl)CC(Cl)C(Cl)C(Cl)CCl` (stereo unspecified), the Potency entry in [1], in [16], in [3], in [9], in assay [10] and in assay [6] was “inactive” in each case. The Potency result in assay [7], in assay [8] and in [15] was “inactive” in each case.

As for `O=C1C(O)=C(O)C(=O)C(O)=C1O`, the Potency result in assay [1], in assay [2], in assay [3], in [9], in assay [4] and in [10] was “inactive” throughout. Further, the Potency result in assay [5], in assay [6], in assay [11], in [7], in [12] and in assay [13] was “inactive” in each case. In addition, the Potency entry in [14], in assay [8] and in assay [15] was “inactive” throughout.

Consider `Cc1cccc(Nc2ccccc2)c1`, for which the Potency result in [1], in assay [18], in assay [19], in assay [4], in assay [6] and in assay [7] was “inactive” each time. The Potency entry in assay [8] is “inactive”. Also, the Potency in assay [16] was 30.6 µM (active); in assay [3], 48.6 µM (active).

With `Cc1ccccc1S(=O)(=O)O`, the Potency result in assay [1], in [16], in assay [3], in [9], in assay [4] and in assay [5] was “inactive” in each case. The Potency entry in assay [6], in assay [7] and in assay [8] was “inactive” throughout.

(Values after PubChem BioAssay (Tox21).)
